Activity calls are given as the source filed them. Rule for the calls: active = hit-call score of the fitted dose curve at least 0.9, where 1 is the maximum; inactive = score below 0.9.
What was measured:
[1] = ATG_CRE_CIS: Attagene CIS-FACTORIAL HepG2 Assay for human cAMP Responsive Element (CRE) binding protein 3 (AID 2282926); conditions: HepG2 CRE cis-reporter, Attagene multiplexed mRNA; actives raise or lower the signal
Summary of the method: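 Readout: fluorescently labelled reporter transcripts resolved by capillary electrophoresis after RT-PCR, taken 24 h post-dosing in transfected HepG2. Endogenous transcription factor activity drives each cis-element reporter; gain or loss of signal fitted relative to DMSO control.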

[2] = target: CCAAT/enhancer-binding protein beta (Homo sapiens) (UniProt P17676); assay: ATG_C_EBP_CIS: Attagene CIS-FACTORIAL HepG2 Assay for human CCAAT/Enhancer Binding Protein (C/EBP) beta (AID 2282927); conditions: HepG2 Attagene cis-factorial transcription factor reporter; actives raise or lower the signal
CCAAT/enhancer-binding protein beta (Homo sapiens), sequence (P17676 whole entry, looked up): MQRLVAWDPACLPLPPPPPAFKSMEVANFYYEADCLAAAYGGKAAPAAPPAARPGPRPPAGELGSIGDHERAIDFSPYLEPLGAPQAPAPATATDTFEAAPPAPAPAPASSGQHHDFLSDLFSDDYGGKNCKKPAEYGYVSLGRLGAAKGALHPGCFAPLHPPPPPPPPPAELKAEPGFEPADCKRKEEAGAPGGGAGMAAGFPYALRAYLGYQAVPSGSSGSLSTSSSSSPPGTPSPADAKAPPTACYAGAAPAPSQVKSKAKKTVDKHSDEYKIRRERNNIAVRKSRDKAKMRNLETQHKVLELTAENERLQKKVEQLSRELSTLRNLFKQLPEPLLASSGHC
Summary of the method: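 Changes in reporter mRNA, rather than exogenous chimeric receptor activity, reflect native C/EBP signalling in transfected HepG2 cells dosed for 24 h; transcripts are detected by RT-PCR and capillary electrophoresis.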

[3] = ATG_DR4_LXR_CIS: Attagene CIS-FACTORIAL HepG2 Assay for human Liver X Receptor (LXR), DR4 submotif (AID 2282929); conditions: HepG2 Attagene DR4 cis-reporter, mRNA transcription; actives raise or lower the signal
Summary of the method: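 HepG2 cells were transiently transfected with multiple cis-regulated reporter units and dosed for 24 hours. The DR4 reporter mRNA was quantified by RT-PCR, 6-FAM labelling and capillary electrophoresis. Bidirectional fits used DMSO as baseline.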

[4] = target: Aryl hydrocarbon receptor (Homo sapiens) (UniProt P35869); assay: ATG_Ahr_CIS: Attagene CIS-FACTORIAL HepG2 Assay for human Aryl Hydrocarbon Receptor (Ahr) (AID 2282930); conditions: HepG2 AhR cis-factorial reporter transcription; actives raise or lower the signal
Aryl hydrocarbon receptor (Homo sapiens), sequence (P35869 whole entry, looked up): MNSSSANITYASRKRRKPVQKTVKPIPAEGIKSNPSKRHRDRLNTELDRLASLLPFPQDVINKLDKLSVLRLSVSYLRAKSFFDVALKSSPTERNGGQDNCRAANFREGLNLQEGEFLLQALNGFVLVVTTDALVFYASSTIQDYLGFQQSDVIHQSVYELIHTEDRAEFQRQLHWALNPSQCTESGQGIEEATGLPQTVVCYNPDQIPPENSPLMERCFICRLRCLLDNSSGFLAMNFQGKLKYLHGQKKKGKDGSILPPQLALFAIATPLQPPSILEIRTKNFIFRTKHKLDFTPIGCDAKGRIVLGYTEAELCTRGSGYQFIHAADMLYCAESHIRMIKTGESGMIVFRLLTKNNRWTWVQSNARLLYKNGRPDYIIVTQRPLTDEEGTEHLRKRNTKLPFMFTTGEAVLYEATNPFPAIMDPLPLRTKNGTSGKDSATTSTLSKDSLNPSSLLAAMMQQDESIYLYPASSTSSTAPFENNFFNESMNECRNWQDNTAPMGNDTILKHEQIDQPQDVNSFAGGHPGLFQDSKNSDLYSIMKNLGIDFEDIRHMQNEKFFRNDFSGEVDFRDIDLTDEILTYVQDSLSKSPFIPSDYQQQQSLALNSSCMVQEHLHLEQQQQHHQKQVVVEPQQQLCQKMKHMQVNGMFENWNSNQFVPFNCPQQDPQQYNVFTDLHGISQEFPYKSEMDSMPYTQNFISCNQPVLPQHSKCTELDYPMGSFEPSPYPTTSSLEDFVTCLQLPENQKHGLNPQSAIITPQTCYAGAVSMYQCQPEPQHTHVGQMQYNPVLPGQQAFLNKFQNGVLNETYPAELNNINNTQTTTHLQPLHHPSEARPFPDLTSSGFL
Summary of the method: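 HepG2, transient MRTU (cis) transfection, 24 h exposure. RNA → cDNA → PCR → 6-FAM primer extension → HpaI 2 h 37 C → CE. Fit: bidirectional, DMSO baseline.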

[5] = ATG_AP_1_CIS: Attagene CIS-FACTORIAL HepG2 Assay for human Activator Protein 1 (AP-1) (AID 2282931); conditions: HepG2 Attagene cis-factorial AP-1 reporter mRNA; actives raise or lower the signal
Summary of the method: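 HepG2 cells transiently transfected with cis-element-driven reporter transcription units, dosed for 24 hours. Reporter mRNA measured by RT-PCR, 6-FAM labelling, HpaI digestion and capillary electrophoresis. Bidirectional fitting against DMSO baseline.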

[6] = ATG_BRE_CIS: Attagene CIS-FACTORIAL HepG2 Assay for human Bone Morphogenetic Protein (BMP) Response Element (BRE) (AID 2282933); conditions: HepG2 BMP response element reporter, Attagene transcription factor profiling; actives raise or lower the signal
Summary of the method: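 Endogenous transcription factor activity at a BMP response element was monitored in transfected HepG2 cells 24 h after dosing. Fluorescent RT-PCR products were resolved by capillary electrophoresis, and activity was fitted in both directions versus DMSO.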

[7] = target: Transcription factor E2F1 (Homo sapiens) (UniProt Q01094); assay: ATG_E2F_CIS: Attagene CIS-FACTORIAL HepG2 Assay for human E2F Transcription Factor 1 (AID 2282935); conditions: HepG2 Attagene cis-reporter, E2F reporter RNA transcripts; actives raise or lower the signal
Transcription factor E2F1 (Homo sapiens), sequence (Q01094 whole entry, looked up): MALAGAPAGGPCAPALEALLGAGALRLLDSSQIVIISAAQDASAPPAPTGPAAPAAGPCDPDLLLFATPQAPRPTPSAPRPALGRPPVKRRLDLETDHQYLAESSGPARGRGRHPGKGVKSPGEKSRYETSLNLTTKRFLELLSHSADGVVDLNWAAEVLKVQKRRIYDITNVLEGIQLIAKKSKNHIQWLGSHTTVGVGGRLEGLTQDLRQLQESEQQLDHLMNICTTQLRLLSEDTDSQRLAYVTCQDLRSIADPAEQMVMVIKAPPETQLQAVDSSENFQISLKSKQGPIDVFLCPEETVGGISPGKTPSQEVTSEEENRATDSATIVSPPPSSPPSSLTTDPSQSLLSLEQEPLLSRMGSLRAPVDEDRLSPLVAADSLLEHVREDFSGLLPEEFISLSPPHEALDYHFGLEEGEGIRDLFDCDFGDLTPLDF
Summary of the method: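 Gain or loss of reporter transcript, fitted against DMSO, reflects E2F1-driven transcription. Transiently transfected HepG2 dosed 24 h before RNA isolation. Quantified by fluorescent RT-PCR products separated by capillary electrophoresis.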

[8] = ATG_E_Box_CIS: Attagene CIS-FACTORIAL HepG2 Assay for human Enhancer Box (E-box) (AID 2282936); conditions: HepG2 E-box cis-reporter transcription, actives raise or lower the signal
Summary of the method: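 E-box-driven reporter transcripts measured in transiently transfected HepG2 after 24 h exposure: RNA reverse-transcribed, PCR-amplified, fluorescently labelled, digested and resolved by capillary electrophoresis. Gain or loss relative to DMSO.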

[9] = ATG_M_61_CIS: Attagene CIS-FACTORIAL HepG2 Assay for M61 Transcription Factor (Internal Marker) (AID 2282937); conditions: HepG2 Attagene CIS-FACTORIAL M61 internal marker reporter; actives raise or lower the signal
Summary of the method: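 HepG2 cells transiently transfected with multiplexed cis-promoter reporter units reporting endogenous transcription factor activity, measured 24 h after dosing. Reporter mRNA quantified by RT-PCR and capillary electrophoresis; bidirectional fit against DMSO baseline.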

[10] = ATG_EGR_CIS: Attagene CIS-FACTORIAL HepG2 Assay for human Early Growth Response 1 (EGR1) (AID 2282938); conditions: HepG2 Attagene CIS-FACTORIAL EGR reporter mRNA; actives raise or lower the signal
Summary of the method: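 HepG2 cells transiently transfected with cis-element-driven multiplexed reporter units, dosed for 24 h. EGR1-element reporter mRNA quantified by RT-PCR, 6-FAM labelling, HpaI digestion and capillary electrophoresis; bidirectional fit versus DMSO.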

[11] = ATG_M_19_CIS: Attagene CIS-FACTORIAL HepG2 Assay for M19 Transcription Factor (Internal Marker) (AID 2282939); conditions: HepG2 Attagene CIS-FACTORIAL M19 internal marker reporter; actives raise or lower the signal
Summary of the method: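 Background-control endpoint from a multiplexed HepG2 reporter panel. Cells carrying cis-regulated reporter constructs are treated 24 h, then reporter transcripts are amplified, fluorescently labelled and sized by capillary electrophoresis. DMSO defines baseline.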

[12] = ATG_ERE_CIS: Attagene CIS-FACTORIAL HepG2 Assay for Estrogen Response Element (ERE) (AID 2282940); conditions: HepG2 ERE cis-reporter, Attagene RNA transcript; actives raise or lower the signal
Summary of the method: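 Cells used were human hepatoma HepG2, transfected with multiple reporter transcription units under cis-regulatory promoters. Reporter mRNA, read 24 h post-dosing via fluorescent RT-PCR products on capillary electrophoresis, was fitted bidirectionally relative to DMSO.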

[13] = ATG_Ets_CIS: Attagene CIS-FACTORIAL HepG2 Assay for human Erythroblast Transformation Specific (ETS) (AID 2282941); conditions: HepG2 ETS cis-reporter transcription, actives raise or lower the signal
Summary of the method: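 RT-PCR/capillary electrophoresis fluorescence read-out of reporter mRNA; HepG2 transient multi-reporter transfection; 24 h compound exposure; gain or loss of signal fitted bidirectionally relative to DMSO.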

[14] = target: Hepatocyte nuclear factor 3-beta (Homo sapiens) (UniProt Q9Y261); assay: ATG_FoxA2_CIS: Attagene CIS-FACTORIAL HepG2 Assay for human Forkhead box A2 (FOXA2) (AID 2282942); conditions: HepG2 cis-reporter transcription factor activity, 24 h; actives raise or lower the signal
Hepatocyte nuclear factor 3-beta (Homo sapiens), sequence (Q9Y261 whole entry, looked up): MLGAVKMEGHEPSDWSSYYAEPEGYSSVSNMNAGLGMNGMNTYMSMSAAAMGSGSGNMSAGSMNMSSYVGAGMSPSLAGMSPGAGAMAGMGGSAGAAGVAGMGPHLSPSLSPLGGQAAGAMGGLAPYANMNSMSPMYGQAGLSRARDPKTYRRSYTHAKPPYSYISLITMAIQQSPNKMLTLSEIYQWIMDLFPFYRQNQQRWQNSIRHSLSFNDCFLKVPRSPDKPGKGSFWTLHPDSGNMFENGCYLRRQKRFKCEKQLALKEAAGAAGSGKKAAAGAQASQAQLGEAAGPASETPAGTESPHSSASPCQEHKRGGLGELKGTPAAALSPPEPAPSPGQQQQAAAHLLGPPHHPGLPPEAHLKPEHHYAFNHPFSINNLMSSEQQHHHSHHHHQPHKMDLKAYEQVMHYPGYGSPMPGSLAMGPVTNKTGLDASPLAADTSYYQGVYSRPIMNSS
Summary of the method: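 HepG2 transiently transfected with a multiplexed cis-promoter reporter library read endogenous FOXA2 activity. After 24 h compound exposure, reporter mRNA was quantified by RT-PCR, HpaI digestion and capillary electrophoresis. Bidirectional fit against DMSO.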

[15] = ATG_FoxO_CIS: Attagene CIS-FACTORIAL HepG2 Assay for human Forkhead box O (FoxO) (AID 2282943); conditions: HepG2 Attagene cis-reporter, FoxO element, mRNA; actives raise or lower the signal
Summary of the method: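 Human hepatoma HepG2 cells carry transiently introduced reporter transcription units controlled by cis promoter elements. Chemical treatment lasted 24 h, and mRNA signal was compared with DMSO.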

[16] = ATG_GATA_CIS: Attagene CIS-FACTORIAL HepG2 Assay for human GATA Binding Protein (AID 2282944); conditions: HepG2 GATA cis-element reporter, Attagene multiplex mRNA; actives raise or lower the signal
Summary of the method: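 Endogenous transcription factor activity was captured through cis-promoter-driven reporters in transfected HepG2 cells. After 24 h exposure, reporter transcripts were quantified by RT-PCR with fluorescent capillary electrophoresis, and responses fitted both directions against DMSO.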

[17] = ATG_GLI_CIS: Attagene CIS-FACTORIAL HepG2 Assay for human Zinc Finger Protein GLI1 (AID 2282945); conditions: HepG2, Attagene cis-factorial reporter mRNA, GLI element; actives raise or lower the signal
Summary of the method: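 Bidirectional curve fits relative to DMSO, using reporter mRNA levels from RT-PCR plus capillary electrophoresis. Cells were HepG2 transiently carrying cis-regulated reporter constructs, harvested 24 h after dosing.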

[18] = ATG_AP_2_CIS: Attagene CIS-FACTORIAL HepG2 Assay for human Activator Protein 2 (AP-2) (AID 2282932); conditions: HepG2 AP-2 cis-reporter, Attagene transcription factor profiling; actives raise or lower the signal
Summary of the method: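 Endogenous transcription factor activity is reported through transfected multiplex reporter constructs in HepG2, after 24 h of compound exposure. Transcripts were quantified by RT-PCR and capillary electrophoresis of fluorescent fragments. Bidirectional fit against DMSO.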

[19] = ATG_CMV_CIS: Attagene CIS-FACTORIAL HepG2 Assay for human CMV (Internal Marker) (AID 2282928); conditions: HepG2 CMV promoter reporter, transcription factor profiling; actives raise or lower the signal;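 note: endpoint acts as a background internal control marker rather than a target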
Summary of the method: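 Readout: fluorescent reporter cDNA fragments separated by capillary electrophoresis after RT-PCR and HpaI cut. Cells: HepG2 carrying transfected cis-promoter reporter constructs, dosed 24 h. Endpoint serves as background internal-marker control, fit bidirectionally versus DMSO.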

Measured: AC50

CCCCCCCCCC=O
inactive: [1] | [2] | [3] | [4] | [5] | [6] | [7] | [8] | [9] | [10] | [11] | [12] | [13] | [14] | [15] | [16] | [17]

CCCCCCOC(=O)CC
inactive: [1] | [2] | [3] | [4] | [5] | [18] | [6] | [7] | [8] | [9] | [10] | [11] | [12] | [14] | [15] | [16] | [17]

Cc1ccccc1C=O
active: [4] 53.5 µM
inactive: [2] | [3] | [6] | [7] | [9] | [10] | [11] | [12] | [13] | [16] | [17]

CCC(C)(O)CCC=C(C)C (stereo not drawn)
inactive: [2] | [19] | [3] | [4] | [5] | [18] | [7] | [9] | [10] | [11] | [12] | [13] | [14] | [15] | [16] | [17]

NCCNCCN
inactive: [2] | [19] | [3] | [4] | [5] | [6] | [7] | [9] | [10] | [11] | [13] | [14] | [15] | [16] | [17]

CC1(C)CCC(C)(C)c2cc(C(=O)Nc3ccc(C(=O)O)cc3)ccc21
inactive: [2] | [4] | [5] | [7] | [8] | [9] | [11] | [12] | [13] | [14] | [15] | [16] | [17]
active: [3] 27.6 µM | [18] 66.6 µM | [10] 63 µM

O=C(O)c1ccc(C(=O)O)cc1
inactive: [2] | [19] | [3] | [4] | [5] | [7] | [9] | [10] | [11] | [13] | [14] | [15] | [16] | [17]

BrC1CCC(Br)C(Br)CCC(Br)C(Br)CCC1Br (stereo not drawn)
inactive: [2] | [3] | [4] | [18] | [6] | [7] | [8] | [9] | [11] | [12] | [14]
active: [5] 36.2 µM | [10] 35.9 µM | [13] 143 µM | [15] 87 µM | [16] 66.3 µM | [17] 69.1 µM

Cc1ccc2n[nH]nc2c1
inactive: [2] | [19] | [3] | [5] | [18] | [6] | [7] | [8] | [9] | [10] | [11] | [12] | [13] | [14] | [15] | [16] | [17]
active: [4] 16.3 µM

Nc1cc(Cl)c(O)c(Cl)c1
inactive: [2] | [3] | [4] | [5] | [18] | [6] | [7] | [8] | [9] | [11] | [12] | [13] | [14] | [16]
active: [19] 186 µM | [10] 136 µM | [15] 135 µM | [17] 157 µM

CCOc1ccccc1OCC
inactive: [2] | [19] | [3] | [4] | [18] | [7] | [8] | [9] | [10] | [11] | [13] | [14] | [15] | [16] | [17]

CC(C)(COC(=O)c1ccccc1)COC(=O)c1ccccc1
inactive: [2] | [19] | [3] | [4] | [5] | [18] | [6] | [7] | [8] | [9] | [10] | [11] | [13] | [14] | [16] | [17]

OC1OC[C@@H](O)[C@H](O)[C@H]1O (stereo partly drawn)
inactive: [2] | [19] | [3] | [4] | [5] | [6] | [7] | [8] | [9] | [10] | [11] | [13] | [14] | [15] | [16] | [17]

CC(C)c1ccc(C(C)C)cc1
active: [19] 156 µM | [12] 155 µM
inactive: [2] | [3] | [4] | [5] | [18] | [7] | [8] | [9] | [10] | [13] | [14] | [15] | [16] | [17]
